Consider eight compounds from PubChem BioAssay (NCI).

The structures appear in SMILES notation. About 83,000 compounds went through this panel and 20% of them were active in at least one assay; those are over-represented in the sample as a whole.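 Note: values are percent growth. 100 is the growth of untreated cells, values between 100 and 0 indicate rising inhibition; between -100 and 0 indicates cell death.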 A number with no mark means an inactive call. The source made the active and inactive calls. Rule for the calls: active = growth percent below 10; inactive = the rest.

Common to all, as to assay: NCI-60 one-dose screen, 48 h (100 = growth as untreated, 0 = no growth, -100 = all killed)
For one assay, the system named is NCI-H23 lung. The note with it: 10 µM unless noted.
The next assay concerns NCI-H226 lung. The note with it: 10 µM unless noted.
The test system of a further assay is NCI-H322M lung. The note with it: 10 µM unless noted.
The subject of the next assay is NCI-H460 lung. The note with it: 10 µM unless noted.
The subject of another assay is HOP-92 NSCLC. To be noted: 10 µM.
The test system of a further assay is NCI-H522 lung. The note with it: 10 µM.
The next assay concerns A549/ATCC NSCLC. To be noted: 10 µM unless noted.
In another assay the test system is 786-0 renal. The note with it: 10 µM unless noted.
Another assay relates to COLO 205 colon. The note with it: 10 µM unless noted.
The subject of a further assay is DU-145 prostate. The note with it: 10 µM unless noted.
The next assay concerns K-562 leukemia. The note with it: 10 µM unless noted.
The test system of a further assay is MALME-3M melanoma. The note with it: 10 µM unless noted.
In another assay the test system is MDA-MB-231 breast. The note with it: 10 µM unless noted.
The next assay concerns RXF 393 renal. The note with it: 10 µM unless noted.
The next assay has as its system SF-268 CNS. The note with it: 10 µM unless noted.
Another assay has as its system SF-295 CNS. To be noted: 10 µM unless noted.
Another assay concerns SF-539 CNS. The note with it: 10 µM unless noted.
Another assay concerns UACC-257 melanoma. To be noted: 10 µM unless noted.
The subject of another assay is M14 melanoma. To be noted: 10 µM unless noted.

Regarding `c1ccc(Nc2ncc3c(n2)-c2cccn2CC3)cc1`, the growth is 98.7% with NCI-H23 lung; 59.2% with NCI-H226 lung; 86.9% with NCI-H322M lung; 95.9% in the assay on NCI-H460 lung; 77.4% in the assay with HOP-92 NSCLC; 85.8% in the assay on NCI-H522 lung. Further, the growth is 113% with A549/ATCC NSCLC; 98.7% in the assay on 786-0 renal; 112% with COLO 205 colon; 99.4% in the assay on DU-145 prostate; 96.6% in the assay on K-562 leukemia; 95.1% in the assay on MALME-3M melanoma. The growth in the assay with MDA-MB-231 breast is 80.8%; with RXF 393 renal, 97.8%; in the assay with SF-268 CNS it was 85.8%; with SF-295 CNS it was 99.2%; in the assay with SF-539 CNS, 87.1%; in the assay on UACC-257 melanoma, 124%. For the same compound, the growth with M14 melanoma is 91.7%.
In the case of `CCOC(=O)C1=C(c2ccccc2)NC(=O)NC1CN1C(=O)c2ccccc2C1=O` (configuration not stated), the growth in the assay on NCI-H23 lung was 93.9%; with NCI-H226 lung, 105%; in the assay on NCI-H322M lung it was 118%; in the assay with NCI-H460 lung, 105%; in the assay with HOP-92 NSCLC, 72.9%; in the assay on NCI-H522 lung it was 108%. The growth with A549/ATCC NSCLC is 127%; in the assay with 786-0 renal, 102%; with COLO 205 colon it was 116%; in the assay with DU-145 prostate it was 105%; with K-562 leukemia, 50.6%; in the assay with MALME-3M melanoma, 71.2%. In addition, the growth is 108% in the assay with MDA-MB-231 breast; 116% in the assay with RXF 393 renal; 93.7% in the assay with SF-268 CNS; 115% in the assay with SF-295 CNS; 106% with SF-539 CNS; 112% in the assay on UACC-257 melanoma.
As for `COc1cc(CCNc2cnc3cc(N)cc(N)c3n2)cc(OC)c1`, the growth in the assay on NCI-H23 lung is 107%; in the assay on NCI-H226 lung, 99.4%; in the assay on NCI-H322M lung, 102%; in the assay on NCI-H460 lung, 120%; in the assay on HOP-92 NSCLC, 154%; with NCI-H522 lung, 98.2%. Further, the growth in the assay on A549/ATCC NSCLC was 112%; in the assay with 786-0 renal, 101%; with COLO 205 colon it was 136%; in the assay with DU-145 prostate it was 118%; in the assay on K-562 leukemia, 35.3%; in the assay with MALME-3M melanoma, 146%. For the same compound, the growth in the assay with MDA-MB-231 breast is 96.7%; in the assay on RXF 393 renal it was 114%; with SF-268 CNS, 109%; in the assay on SF-295 CNS, 116%; with SF-539 CNS, 123%; with UACC-257 melanoma, 111%.
`Oc1ccccc1\C=N/N=C/C=C/c1ccccc1`: the growth was 92.7% in the assay on NCI-H23 lung; 103% with NCI-H226 lung; 98.6% in the assay on NCI-H322M lung; 99% with NCI-H460 lung; 103% in the assay with HOP-92 NSCLC; 87.4% in the assay with NCI-H522 lung. The growth in the assay with A549/ATCC NSCLC was 105%; in the assay on 786-0 renal, 111%; in the assay on COLO 205 colon, 108%; in the assay with DU-145 prostate, 105%; in the assay with K-562 leukemia, 82.9%; with MALME-3M melanoma, 102%. The growth is 67.1% with MDA-MB-231 breast; 117% in the assay with RXF 393 renal; 88.9% with SF-268 CNS; 98.4% with SF-295 CNS; 104% with SF-539 CNS; 107% in the assay on UACC-257 melanoma. Besides, the growth in the assay with M14 melanoma was 95.8%.
Turning to `CC(=O)N1N=C(c2ccc(Cl)cc2)CC1c1cn(-c2ccccc2)nc1-c1ccc([N+](=O)[O-])cc1` (configuration not stated), the growth with NCI-H23 lung is 101%; in the assay with NCI-H226 lung, 93.6%; with NCI-H322M lung, 83.1%; with NCI-H460 lung it was 101%; in the assay on HOP-92 NSCLC, 117%; with NCI-H522 lung, 103%. Also, the growth in the assay with A549/ATCC NSCLC was 108%; in the assay with 786-0 renal, 104%; in the assay on COLO 205 colon, 93.9%; in the assay on DU-145 prostate, 116%; with K-562 leukemia, 118%; in the assay with MALME-3M melanoma it was 92%. For the same compound, the growth with MDA-MB-231 breast was 104%; with RXF 393 renal, 135%; with SF-268 CNS, 102%; in the assay on SF-295 CNS, 104%; with SF-539 CNS, 93.6%; in the assay with UACC-257 melanoma it was 106%.
As for `O=C1NCCN1/N=C/c1c(Cl)nc2n1CCS2`, the growth is 106% in the assay with NCI-H23 lung; 151% in the assay on NCI-H226 lung; 94.6% in the assay with NCI-H322M lung; 111% with NCI-H460 lung; 51.3% with HOP-92 NSCLC; 34.3% in the assay on NCI-H522 lung. The growth in the assay on A549/ATCC NSCLC is 113%; in the assay with 786-0 renal it was 90%; in the assay on COLO 205 colon, 133%; in the assay on DU-145 prostate, 85.8%; in the assay on K-562 leukemia, 87.3%; with MALME-3M melanoma, 91.7%. For the same compound, the growth is 130% in the assay with MDA-MB-231 breast; 150% in the assay on RXF 393 renal; 113% in the assay with SF-268 CNS; 111% with SF-295 CNS; 94.9% with SF-539 CNS; 105% with UACC-257 melanoma.
`CCC1(CC)C(OC)NC(Br)=C(C#N)C1(C#N)C(N)=O` (configuration not stated): the growth is 99.1% in the assay with NCI-H23 lung; 114% in the assay on NCI-H226 lung; 118% in the assay on NCI-H322M lung; 115% in the assay with NCI-H460 lung; 77.3% with HOP-92 NSCLC; 98% in the assay on NCI-H522 lung. The growth in the assay on A549/ATCC NSCLC was 114%; in the assay on 786-0 renal, 94.3%; in the assay with COLO 205 colon it was 126%; in the assay on DU-145 prostate, 97.5%; in the assay with K-562 leukemia, 91.5%; in the assay on MALME-3M melanoma it was 137%. Also, the growth in the assay on MDA-MB-231 breast was 102%; in the assay on RXF 393 renal, -5.04% (active); in the assay on SF-268 CNS it was 131%; with SF-295 CNS, 122%; in the assay with SF-539 CNS, 93.9%; in the assay with UACC-257 melanoma, 103%. In addition, in the assay with M14 melanoma, the growth is -100% (active).
As for `CCOC(=O)C1=C(C(F)(F)F)NC(=S)NC1CN1C(=O)c2ccccc2C1=O` (configuration not stated), the growth in the assay with NCI-H23 lung was 87.5%; in the assay on NCI-H226 lung it was 116%; in the assay on NCI-H322M lung, 103%; in the assay with NCI-H460 lung, 106%; in the assay with HOP-92 NSCLC it was 82.3%; in the assay with NCI-H522 lung, 111%. For the same compound, the growth in the assay with A549/ATCC NSCLC is 118%; with 786-0 renal it was 99.7%; with COLO 205 colon, 119%; in the assay with DU-145 prostate, 115%; with K-562 leukemia, 101%; in the assay with MALME-3M melanoma, 92.9%. The growth in the assay with MDA-MB-231 breast was 90.2%; in the assay with RXF 393 renal, 113%; with SF-268 CNS, 101%; in the assay with SF-295 CNS it was 93%; in the assay with SF-539 CNS, 104%; in the assay with UACC-257 melanoma, 110%.
